Records with an inconclusive call do not appear. Active and inactive are the calls of the source. Calls come from the whole dose curve; as a rule, active = well fitted cell-killing curve with a large enough effect in the repeat runs; inconclusive = weak or mixed curves, or effect the other way; inactive = no such curve, though single readings can be large or run the other way.
% is set by controls: 0 for no effect and ±100 for the full control effect.

A short description of the experiment: qHTS assay to identify small molecule agonists of the vitamin D receptor (VDR) signaling pathway - cell viability counter screen (AID 743224). Note: nearly all actives have a fitted effect of over 50% in size. Particulars: VDR-bla HEK293T viability, CellTiter-Glo luminescence, 16 h; series mostly up to 62.6 µM. The text has this:
U.S. Tox21 Program National Center for Advancing Translational Sciences [NCATS] NIH Chemical Genomics Center [NCGC] U.S. Environmental Protection Agency [EPA] National Institutes of Environmental Health Sciences [NIEHS] National Toxicology Program [NTP] U.S. Food and Drug Administration [FDA] Tox21 Assay Overview: The vitamin D receptor (VDR), a member of nuclear hormone receptor superfamily, plays a critical role in calcium homeostasis and bone metabolism. It is also involved in cell differentiation and growth, and thrombogenicity. […] The cytotoxicity of the Tox21 compound library against the VDR-bla cell line was tested in parallel by measuring the cell viability using CellTiter-Glo assay (Promega, Madison, WI) in the same wells.
Tox21 Assay Protocol Summary: VDR-bla cells were dispensed at 2,000 cells/6 uL/well into black wall/clear-bottom 1536-well plates using a Multidrop Combi (Thermo Fisher Scientific, Waltham, MA) dispenser. After the assay plates were incubated at a 37C and 5% CO2 for 4 h, 23 nL of compounds dissolved in DMSO, positive controls or DMSO only was transferred to the assay plate by a Pintool station (Kalypsys, San Diego, CA). The plates were incubated at 37C and 5% CO2 for 16 h. After 1 uL of LiveBLAzerTM B/G FRET substrate was added using a Bioraptr Flying Reagent Dispenser (FRD) workstation (Beckman Coulter, Indianapolis, IN, USA), the plates were incubated at room temperature for 2 h, and fluorescence intensity was measured by an Envision plate reader (PerkinElmer, Shelton, CT). For cell viability readout that measures cytotoxicity, 3 ul/well of CellTiter-Glo reagent was added into the assay plates using a FRD. After 30 min incubation at room temperature, the luminescence intensity in the plates was measured using a ViewLux (PerkinElmer) plate reader.
On to `C=CCOCC(O)CCl` (stereo not given), for which the compound was called inactive. For `O=S1(=O)CCCC1`, the call was inactive. For the compound `CC(C)C(=O)Nc1cccc(C(F)(F)F)c1`, the compound was called inactive. Take `CC(=O)c1ccc2c(c1)CCCC2`: the call was inactive. On the same count and under the same terms, the result for `COc1ccc(OC)c(NC(=O)CC(C)=O)c1` reads “inactive”; that for `CC(=O)Nc1ncc([N+](=O)[O-])s1`, “inactive”; that for `O=C1OC(=O)c2ccccc21`, “inactive”. Regarding `CCS(=O)(=O)CCn1c([N+](=O)[O-])cnc1C`, the compound was classed as inactive.

Take `O=C(/C=C/c1ccccc1)NCCO`: the compound was classed as inactive. Turning to `O=C(O)Cc1cccc(-c2cc(CCCCCCc3ccc(O[C@H]4O[C@H](CO)[C@@H](O)[C@H](O)[C@@H]4O)c(-c4cccc(CC(=O)O)c4)c3)ccc2O[C@H]2O[C@H](CO)[C@@H](O)[C@H](O)[C@@H]2O)c1`, the activity change, negative = cytotoxicity was -3.17% [at 0.55 µM] (inactive). Regarding `BrC/C=C/CBr`, the outcome was inactive. Take `CC(C)SCc1ccco1`: the outcome was inactive. With `c1ccc(CNc2ncnc3nc[nH]c23)cc1`, the call was inactive. With `CCOC(=O)CC#N`, the outcome was inactive. With `C=C(C)[C@@H]1CC[C@@H](C)C[C@@H]1O`, the outcome was inactive. In the case of `Cc1ccccc1N1CCN(CCc2nnc3n2CCCC3)CC1`, the call was inactive. Turning to `F[Si-2](F)(F)(F)(F)F`, the call was inactive. Consider `c1ccccc1`, for which the result was inactive. Still for that read-out and setting: the result for `CN[C@@H]1[C@H](O)[C@H](NC)[C@H]2O[C@@]3(O)C(=O)C[C@@H](C)O[C@H]3O[C@@H]2[C@H]1O` reads “inactive”; that for `CCC(C)N` (stereo not given), “inactive”; that for `Cc1ccc(C(=O)C(=O)O)cc1C`, “inactive”.

As to `CC(C)COC(=O)COc1ccc(Cl)cc1Cl`, the call was inactive. For `C1=C\CC/C=C\CC/1`, the result was inactive. `Cc1nc2ccccc2c(=O)o1`: the compound was called inactive. Turning to `C=CCOc1cc(Cl)ccc1C(=O)NCCN(CC)CC`, the outcome was inactive. On the same count and under the same terms, the result for `C[Si]1(C)N[Si](C)(C)N[Si](C)(C)N1` reads “inactive”; that for `CC(C)COC(=O)CCCCC(=O)OCC(C)C`, “inactive”. Same read-out and setting: the result for `C[C@@H]1C[C@H]2[C@@H]3C[C@H](F)C4=CC(=O)C=C[C@]4(C)[C@@]3(F)[C@@H](O)C[C@]2(C)[C@@]1(O)C(=O)CO` reads “inactive”; that for `CC(C)CCO`, “inactive”; that for `Nc1ccc(S(=O)(=O)Nc2ccccn2)cc1`, “inactive”. Still for that read-out and setting: the result for `CCCCCCCCCCCCOC(C)=O` reads “inactive”; that for `OCCCCCCCl`, “inactive”; that for `Cc1ccccc1C(=O)N1CC/C(=N\OS(=O)(=O)O)c2ccc(Cl)cc21`, “inactive”. As to `FC(F)(F)/C(=N\OCC1OCCO1)c1ccc(Cl)cc1`, the call was inactive. Turning to `CC(C)(C)NCCO`, the compound was classed as inactive. Consider `O=c1[nH]c(=O)c2[nH]c(=O)[nH]c2[nH]1`, for which the activity change, negative = cytotoxicity was -0.867% [at 13.2 µM] (inactive).

Consider `C=CCOCC(CO)(COCC=C)COCC=C`, for which the compound was classed as inactive.

As for `CC(=O)OCCCc1ccccc1`, the compound was called inactive.

On to `CCOc1ccc(NC(=O)OC(C)C)cc1OCC`, for which the result was inactive.

As to `CCCCC/C=C/CC(=O)OC`, the result was inactive.
